Laboratory results: PubChem BioAssay (NCATS)
Results filed as inconclusive are left out. Active and inactive are the calls of the source. Calls come from the whole dose curve; as a rule, active = well fitted curve in the direction sought with a large enough effect; inconclusive = small, poorly fitted or top-dose-only effect, or another doubt; inactive = no such curve, though single readings can be large; an effect the other way counts as inactive or inconclusive.

Experiments:
[1] = target: Rap guanine nucleotide exchange factor 3 (Homo sapiens) (UniProt O95398); assay: Confirmatory qHTS for agonist of cAMP-regulated guanine nucleotide exchange factor 3 (EPAC1) (AID 1645881);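 note: EPAC1 catalysed release of BODIPY-GDP from Rap1B seen as fluorescence loss; 100% = effect of cAMP agonist control; nearly all actives have a fitted effect of over 75% in size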
Sequence of Rap guanine nucleotide exchange factor 3 (Homo sapiens) (O95398 whole entry, looked up): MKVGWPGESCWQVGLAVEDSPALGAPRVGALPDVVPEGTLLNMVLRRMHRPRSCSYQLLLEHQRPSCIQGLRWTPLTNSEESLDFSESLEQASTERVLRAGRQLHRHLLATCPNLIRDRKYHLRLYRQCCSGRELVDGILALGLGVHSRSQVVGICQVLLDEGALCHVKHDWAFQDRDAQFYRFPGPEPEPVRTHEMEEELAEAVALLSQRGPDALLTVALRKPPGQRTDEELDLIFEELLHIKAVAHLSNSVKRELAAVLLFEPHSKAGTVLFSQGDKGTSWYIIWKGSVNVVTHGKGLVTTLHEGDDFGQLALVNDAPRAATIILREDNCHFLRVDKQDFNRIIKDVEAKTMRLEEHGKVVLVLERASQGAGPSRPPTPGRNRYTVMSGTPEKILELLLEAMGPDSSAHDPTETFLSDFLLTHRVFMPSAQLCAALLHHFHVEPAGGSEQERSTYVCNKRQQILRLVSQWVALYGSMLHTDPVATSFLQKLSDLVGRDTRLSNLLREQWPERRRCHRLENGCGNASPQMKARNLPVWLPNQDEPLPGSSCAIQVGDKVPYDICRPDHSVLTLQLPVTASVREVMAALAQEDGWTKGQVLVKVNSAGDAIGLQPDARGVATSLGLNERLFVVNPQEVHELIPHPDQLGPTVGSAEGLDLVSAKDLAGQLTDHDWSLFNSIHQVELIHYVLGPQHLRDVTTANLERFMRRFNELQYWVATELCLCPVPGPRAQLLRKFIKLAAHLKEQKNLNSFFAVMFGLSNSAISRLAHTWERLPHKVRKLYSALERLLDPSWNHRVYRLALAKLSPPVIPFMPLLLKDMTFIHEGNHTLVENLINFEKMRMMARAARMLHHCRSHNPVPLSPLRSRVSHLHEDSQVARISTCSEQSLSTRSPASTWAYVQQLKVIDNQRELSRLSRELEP

[2] = target: Rap guanine nucleotide exchange factor 4 (Homo sapiens) (UniProt Q8WZA2); assay: Confirmatory qHTS for agonist of cAMP-regulated guanine nucleotide exchange factor 4 (EPAC2) (AID 1645884);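 note: nucleotide exchange releases bodipy-GDP from Rap1 and this lowers its fluorescence; % is set by controls: 0 for no effect and ±100 for the full control effect; nearly all actives have a fitted effect of over 65% in size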
Sequence of Rap guanine nucleotide exchange factor 4 (Homo sapiens) (Q8WZA2 whole entry, looked up): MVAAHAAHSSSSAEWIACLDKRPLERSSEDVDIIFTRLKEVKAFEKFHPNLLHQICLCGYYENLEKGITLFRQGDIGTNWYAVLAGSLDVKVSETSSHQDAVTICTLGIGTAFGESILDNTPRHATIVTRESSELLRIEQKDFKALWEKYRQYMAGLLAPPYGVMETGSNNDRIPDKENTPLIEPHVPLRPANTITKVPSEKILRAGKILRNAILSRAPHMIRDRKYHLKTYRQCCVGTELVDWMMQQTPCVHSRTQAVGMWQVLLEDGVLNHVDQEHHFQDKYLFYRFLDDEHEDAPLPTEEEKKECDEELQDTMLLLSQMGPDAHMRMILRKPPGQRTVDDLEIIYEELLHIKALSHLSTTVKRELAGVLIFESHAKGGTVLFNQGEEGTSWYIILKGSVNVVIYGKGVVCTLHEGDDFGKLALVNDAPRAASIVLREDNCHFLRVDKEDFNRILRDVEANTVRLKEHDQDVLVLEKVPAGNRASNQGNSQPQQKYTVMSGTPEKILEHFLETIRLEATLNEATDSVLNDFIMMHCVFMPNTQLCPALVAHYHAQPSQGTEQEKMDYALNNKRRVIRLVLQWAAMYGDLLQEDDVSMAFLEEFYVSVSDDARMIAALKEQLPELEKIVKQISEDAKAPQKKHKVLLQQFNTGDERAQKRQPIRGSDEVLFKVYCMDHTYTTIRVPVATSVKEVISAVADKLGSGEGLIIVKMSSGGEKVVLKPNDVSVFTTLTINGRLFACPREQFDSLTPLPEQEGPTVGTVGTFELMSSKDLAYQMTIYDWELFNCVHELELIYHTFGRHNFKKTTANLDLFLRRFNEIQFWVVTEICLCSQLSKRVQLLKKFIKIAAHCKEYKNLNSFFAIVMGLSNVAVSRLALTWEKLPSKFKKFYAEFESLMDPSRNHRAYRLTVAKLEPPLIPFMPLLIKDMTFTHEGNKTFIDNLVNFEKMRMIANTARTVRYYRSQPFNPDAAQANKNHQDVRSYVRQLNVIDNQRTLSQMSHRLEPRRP

[3] = target: Rap guanine nucleotide exchange factor 4 (Homo sapiens) (UniProt Q8WZA2); assay: Confirmatory qHTS for antagonist of cAMP-regulated guanine nucleotide exchange factor 4 (EPAC2) (AID 1645885); note: nearly all actives have a fitted effect of over 25% in size; note: potency is the fitted concentration of half-maximal effect; for activity change, negative = inhibition: % is set by controls: 0 for no effect and ±100 for the full control effect
[4] = target: Rap guanine nucleotide exchange factor 3 (Homo sapiens) (UniProt O95398); assay: Counterscreen qHTS for antagonist of cAMP-regulated guanine nucleotide exchange factor 3 (EPAC1) (AID 1645888);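 note: fluorescence loss as bound BODIPY-GDP is released from Rap1B; % of control where 0% means no effect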
Outline: (§1)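 Rap1B–BODIPY-GDP (250 nM) with 50 uM GDP; compounds pin-transferred to 9.74 nM–152 uM final (activator) or from 7.32 nM upwards (inhibitor). Fluorescence Ex/Em 480/540 nm read at 5 and 30 min, then after adding cAMP or buffer, at room temperature.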

[5] = target: Rap guanine nucleotide exchange factor 3 (Homo sapiens) (UniProt O95398); assay: Counterscreen qHTS for agonist of cAMP-regulated guanine nucleotide exchange factor 3 (EPAC1) (AID 1645889); note: % of control where 0% means no effect; nearly all actives have a fitted effect of over 40% in size
Outline: as §1

COCC(=O)Oc1c(Sc2ccccc2[N+](=O)[O-])c(C)nn1C(C)(C)C
inactive: Potency [1] | Potency [2] | Potency [3] | Potency [4] | Potency [5]

Cc1ccc(Cl)cc1NC(=O)Nc1cn(CC(C)C)c(=O)c2ccccc12
inactive: Potency [1] | Potency [2] | outcome [3] inactive [at 12.7 µM] | Potency [4] | Potency [5]

CCOC(=O)C(C)n1nc(-c2ccccc2)c2ccccc2c1=O (stereo not given)
inactive: Potency [1] | Potency [2] | Potency [3] | Potency [4] | Potency [5]

O=C(Nc1cccc([N+](=O)[O-])c1)c1ccc2c(c1)C(=O)N(c1ccccn1)C2=O
inactive: Potency [1] | activation [2] 10.8% [at 17.1 µM, percent relative to cAMP agonist control] | Potency [3] | activity change, negative = inhibition [4] -7.46% [at 30.8 µM] | activation [5] 12.1% [at 30.8 µM]

C=CCN(CC=C)Cc1cc(=O)oc2cc(C)c(Cl)cc12
inactive: Potency [1] | activation [2] 4.33% [at 17.1 µM, percent relative to cAMP agonist control] | Potency [3] | activity change, negative = inhibition [4] -4.4% [at 30.8 µM] | activation [5] 3.33% [at 30.8 µM]

COc1ccc(C(CNC(=O)c2cccc(S(=O)(=O)Nc3ccc(C)cc3)c2)N2CCOCC2)cc1 (stereo not given)
inactive: Potency [1] | Potency [2] | Potency [3] | Potency [4] | Potency [5]

CN1CCN(C(=O)c2ccc(COc3ccc(C(C)(C)C)cc3)o2)CC1
inactive: Potency [1] | activation [2] 8.37% [at 17.1 µM, percent relative to cAMP agonist control] | Potency [3] | activity change, negative = inhibition [4] 8.52% [at 30.8 µM] | activation [5] 9.82% [at 30.8 µM]

COc1cc2c(c(OC)c1OC)-c1c(cc(OC)c(OC)c1OC)C[C@H](C)[C@H](C)C2
inactive: Potency [1] | activation [2] 7.13% [at 17.1 µM, percent relative to cAMP agonist control] | Potency [3] | activity change, negative = inhibition [4] -11.3% [at 30.8 µM] | activation [5] 23.6% [at 30.8 µM]

Cc1ccc2nc(-c3ccccc3)c(Cc3cccc(F)c3)n2c1
inactive: Potency [1] | Potency [2] | Potency [4] | Potency [5]
active: Potency [3] 0.426 µM

CCCOC(=O)c1c(NC(=O)C2C3C=CC(C3)C2C(=O)O)sc2c1CCC(C)C2 (stereo not given)
inactive: Potency [1] | activation [2] 8.63% [at 17.1 µM, percent relative to cAMP agonist control] | Potency [3] | activity change, negative = inhibition [4] 1.23% [at 30.8 µM] | activation [5] 40.1% [at 30.8 µM]

Cc1nc2c(C(=O)NCc3ccc(F)cc3)c[nH]n2c(=O)c1Cl
inactive: Potency [1] | Potency [2] | Potency [3] | Potency [4] | Potency [5]

CC1(C(=O)NS(=O)(=O)c2ccc(Cl)cc2)CCN1C(=O)C1(c2ccccc2)CCCC1 (stereo not given)
inactive: Potency [1] | Potency [2] | Potency [3] | Potency [4] | Potency [5]

O=C(Cn1ncc(Cl)c(Cl)c1=O)NC(=O)NC1CCCCC1
inactive: Potency [1] | activation [2] 3.69% [at 17.1 µM, percent relative to cAMP agonist control] | Potency [3] | activity change, negative = inhibition [4] -1.53% [at 30.8 µM] | activation [5] 9.51% [at 30.8 µM]

CCc1cc(C(=O)N=Nc2c(O)[nH]c3ccc([N+](=O)[O-])cc23)c2ccccc2n1
inactive: Potency [1] | Potency [2] | Potency [3] | Potency [4] | Potency [5]

CCCn1nc([N+](=O)[O-])c(C(C#N)c2nc3ccccc3o2)c(Cl)c1=O (stereo not given)
inactive: Potency [1] | Potency [2] | Potency [4] | Potency [5]
active: Potency [3] 37.9 µM

CCOc1cccc(C(=O)Nc2ccc3oc(Cc4ccc(Cl)cc4)nc3c2)c1
inactive: Potency [1] | activation [2] 0% [at 17.1 µM, percent relative to cAMP agonist control] | Potency [3] | activity change, negative = inhibition [4] -8.02% [at 30.8 µM] | activation [5] 18.7% [at 30.8 µM]

Cn1c(N)c(C(=O)CSc2nnc(-c3c[nH]c4ccccc34)n2C2CC2)c(=O)[nH]c1=O
inactive: Potency [1] | activation [2] 1.91% [at 17.1 µM, percent relative to cAMP agonist control] | Potency [3] | activity change, negative = inhibition [4] 2.97% [at 30.8 µM] | activation [5] 17.7% [at 30.8 µM]

Cc1nnc(-c2ccco2)c2cn(-c3cccc(Br)c3)nc12
inactive: Potency [1] | Potency [2] | Potency [3] | Potency [4] | Potency [5]

CCOC(=O)c1c(C)[nH]c(C(=O)OCC(=O)Nc2sccc2C(N)=O)c1C
inactive: Potency [1] | Potency [2] | Potency [3] | Potency [4] | Potency [5]

CC1C(=O)N(Cc2cn(Cc3ccco3)nn2)CCS(=O)(=O)N1Cc1ccc(-c2cccnc2)cc1 (stereo not given)
inactive: Potency [1] | activation [2] -1.85% [at 17.1 µM, percent relative to cAMP agonist control] | Potency [3] | activity change, negative = inhibition [4] 0.588% [at 30.8 µM] | activation [5] 21.5% [at 30.8 µM]

COc1ccc(N=C2SC(C(=O)Nc3ccc(C(=O)O)cc3)CC(=O)N2Cc2cccs2)cc1 (stereo not given)
inactive: Potency [1] | activation [2] -0.227% [at 17.1 µM, percent relative to cAMP agonist control] | Potency [3] | activity change, negative = inhibition [4] -2.18% [at 30.8 µM] | activation [5] 7.24% [at 30.8 µM]

CC(=O)NS(=O)(=O)c1ccc(Nc2ccc([N+](=O)[O-])c3nonc23)cc1
inactive: Potency [1] | activation [2] 14.6% [at 17.1 µM, percent relative to cAMP agonist control] | Potency [3] | activity change, negative = inhibition [4] -18.4% [at 30.8 µM] | activation [5] 1.5% [at 30.8 µM]

Cc1ccc(-c2csc(/C(C#N)=C(\O)CCl)n2)cc1
inactive: Potency [1] | activation [2] -6.35% [at 17.1 µM, percent relative to cAMP agonist control] | Potency [3] | activity change, negative = inhibition [4] -2.33% [at 30.8 µM] | activation [5] 14.1% [at 30.8 µM]

Cc1ccc(/C=C/C(=O)Nc2nnc(SCc3ccc(C#N)cc3)s2)o1
inactive: Potency [1] | Potency [2] | Potency [3] | Potency [4] | Potency [5]

Cc1ccc(OCC(=O)Nc2ccc(N3CCCC3)cc2)cc1C
inactive: Potency [1] | Potency [2] | Potency [3] | Potency [4] | Potency [5]

CCc1ccc(OCC2c3cc(OC)c(OC)cc3CCN2C(C)=O)cc1 (stereo not given)
inactive: Potency [1] | Potency [2] | Potency [4] | Potency [5]
active: Potency [3] 42.6 µM

O=C(O)C1CC(c2ccc(F)cc2)=NO1 (stereo not given)
inactive: Potency [1] | activation [2] -14.9% [at 17.1 µM, percent relative to cAMP agonist control] | Potency [3] | activity change, negative = inhibition [4] -15.4% [at 30.8 µM] | activation [5] 21.8% [at 30.8 µM]

CCc1ccc(-n2c(CCC(=O)O)ccc2-c2cccs2)cc1
inactive: Potency [1] | Potency [2] | Potency [3] | Potency [4] | Potency [5]

CCC(=O)N(CCC1(c2ccccc2OC)CCOC(C(C)C)C1)Cc1ccco1 (stereo not given)
inactive: Potency [1] | activation [2] -0.808% [at 17.1 µM, percent relative to cAMP agonist control] | Potency [3] | activity change, negative = inhibition [4] -14.7% [at 30.8 µM] | activation [5] 10.9% [at 30.8 µM]

COCCNc1nc(Oc2ccccc2)c2sccc2n1
inactive: Potency [1] | Potency [2] | Potency [3] | Potency [4] | Potency [5]

CC1(Cc2ccccc2Cl)C(=O)Nc2c(Cl)cccc21 (stereo not given)
inactive: Potency [1] | activation [2] 10% [at 17.1 µM, percent relative to cAMP agonist control] | Potency [3] | activity change, negative = inhibition [4] -23.5% [at 30.8 µM] | activation [5] 5.68% [at 30.8 µM]

CCOC(=O)C1=C(N)Oc2cc(O)ccc2C1c1ccccc1 (stereo not given)
inactive: Potency [1] | activation [2] -4.25% [at 17.1 µM, percent relative to cAMP agonist control] | Potency [3] | activity change, negative = inhibition [4] -7.53% [at 30.8 µM] | activation [5] 10.8% [at 30.8 µM]

CC(=O)/C(=N/Nc1ccccc1)Sc1nnc(CCc2ccccc2)n1-c1ccccc1
inactive: Potency [1] | Potency [2] | Potency [3] | Potency [4] | Potency [5]

COC(=O)c1ccc(-c2ccc(/C=N/N3C(=O)C4C5C=CC(C6CC56)C4C3=O)o2)cc1 (stereo not given)
inactive: Potency [1] | activation [2] 1.41% [at 17.1 µM, percent relative to cAMP agonist control] | Potency [3] | activity change, negative = inhibition [4] -3.98% [at 30.8 µM] | activation [5] 7.8% [at 30.8 µM]

CC1CCC(NC(=O)Cn2c3c(c(-c4ccccc4Cl)cc2=O)CCC3)CC1 (stereo not given)
inactive: Potency [1] | activation [2] 13.3% [at 17.1 µM, percent relative to cAMP agonist control] | Potency [3] | activity change, negative = inhibition [4] -11.4% [at 30.8 µM] | activation [5] 6.93% [at 30.8 µM]

CCCCN1CC(c2nc3ccccc3n2CCCCOc2cc(C)cc(C)c2)CC1=O (stereo not given)
inactive: Potency [1] | Potency [2] | Potency [3] | Potency [4] | Potency [5]

OC(c1cc(F)cc(Cl)c1)c1ncc(-c2cccc(C(F)(F)F)c2)[nH]1 (stereo not given)
inactive: Potency [1] | activation [2] -1.66% [at 17.1 µM, percent relative to cAMP agonist control] | Potency [3] | activity change, negative = inhibition [4] -12% [at 30.8 µM] | activation [5] 19.7% [at 30.8 µM]
